Here are results for 9 compounds from PubChem BioAssay (Tox21).

Values without a mark were called inactive. Results filed as inconclusive are left out. Calls of active or inactive are those of the source. Unless noted, calls come from the whole dose curve; as a rule, active = well fitted curve in the direction sought with a large enough effect in the repeat runs; inconclusive = weak or mixed curves; inactive = no such curve, though single readings can be large; an effect the other way counts as inactive or inconclusive.

Test [1] can be described thus: qHTS assay to identify small molecule agonists of the estrogen receptor alpha (ER-alpha) signaling pathway in the presence of an antagonist - cell viability counter screen (AID 1259386). Note: series mostly up to about 92 µM; nearly all actives have a fitted effect of over 30% in size. The procedure, abridged: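 Read-out: CellTiter-Fluor fluorescence after 1hr reagent incubation, measured in the same wells as the luciferase readout. VM7Luc4E2 cells were exposed to 15 compound concentrations with 10.0nM ICI-182,780 for 22hr at 37C.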

Test [2] addresses Progesterone receptor (Homo sapiens) (UniProt P06401). Put plainly: qHTS assay to identify small molecule agonists of the progesterone receptor (PR) signaling pathway (AID 1346784; calls by dose curve; note: nearly all actives have a fitted effect of over 30% in size; note: potency is the fitted concentration of half-maximal effect). The procedure, abridged: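 Compounds were tested for PR agonism in HEK 293T cells bearing a beta-lactamase gene under UAS control. Treatment lasted 16 hr at 37C; signal came from fluorescence of a FRET substrate.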

Test [3] can be described thus: qHTS assay to identify small molecule antagonists of the progesterone receptor (PR) signaling pathway - cell viability counter screen (AID 1346798). Note: nearly all actives have a fitted effect of over 50% in size. Note: potency is the fitted concentration of half-maximal effect. The procedure, abridged:
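Following a 4 hr attachment, PR-UAS-bla HEK293T cells in charcoal-stripped FBS medium were exposed to compounds with R5020 for 16 hr; CellTiter-Glo was added and luminescence read after 30 min at room temperature.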

Test [4] in a line: qHTS assay to identify small molecule agonists of the progesterone receptor (PR) signaling pathway - cell viability counter screen (AID 1346799; calls by dose curve; note: nearly all actives have a fitted effect of over 45% in size). The procedure, abridged: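 Here, 3,000 PR-UAS-bla HEK293T cells per well were treated with compounds for 16 hr after a 6 hr preincubation at 37C and 5% CO2; cell viability is the CellTiter-Glo luminescence signal.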
Test [5] is described as follows: qHTS assay to identify small molecule antagonists of the TGF-beta/Smad signaling pathway - cell viability counter screen (AID 1346824). Note: nearly all actives have a fitted effect of over 50% in size. The procedure, abridged: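 Cytotoxicity counter-screen run in the same wells as the beta-lactamase Smad reporter read: CellTiter-Glo luminescence after 30 min at room temperature. HEK 293T SBE-bla cells had 5 hr compound exposure at 37 C with TGF-beta1 (0.25 ng/mL stock).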

A short description of test [6]: qHTS assay to identify small molecule agonists of the TGF-beta/Smad signaling pathway - cell viability counter screen (AID 1346829). Note: top concentration of the series differs between compounds; nearly all actives have a fitted effect of over 45% in size. The procedure, abridged:
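Luminescence from CellTiter-Glo, read after a 30 min room-temperature incubation, gives cell viability of SBE-bla HEK 293T cells treated 5 hr with compounds at 37 C.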

Test [7] can be described thus: qHTS assay to identify small molecule agonists of the TGF-beta/Smad signaling pathway (AID 1346859; active = well fitted activation curve with a large enough effect in the signal ratio in the repeat runs, not every such curve was filed as active; the % refers to the signal ratio; note: series mostly up to about 77 µM). The procedure, abridged:
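Each well held 4,000 SBE-bla HEK 293T cells incubated overnight before compound addition; 5 hr later the cleavable FRET substrate went on for 2 hr at room temperature, and fluorescence was read at two emissions.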

Test [8] concerns the target Thyrotropin-releasing hormone receptor (Homo sapiens) (UniProt P34981). Put plainly: qHTS assay to identify small molecule antagonists of the thyrotropin-releasing hormone receptor (TRHR) signaling pathway (AID 1346877; active = well fitted inhibition curve with a large enough effect in the repeat runs, not every such curve was filed as active; note: series mostly up to about 51 µM). The procedure, abridged: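 HEK293/TRHR cells, 18 h, 37 °C; Ca2+ dye 2 h; cpd 5 min RT; TRH 1 nM final; fluorescence read 3 min, 1 s intervals; 15 concs, triplicate.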

Test [9] has the same target. Put plainly: qHTS assay to identify small molecule agonists of the thyrotropin-releasing hormone receptor (TRHR) signaling pathway (AID 1346891; calls by dose curve; note: series mostly up to about 58 µM). The procedure, abridged: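 Screening of agonists relied on calcium signalling in HEK293 cells expressing human TRHR: dye loading 2 h at 37 °C preceded compound addition and a 3-min fluorescence time course.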
The nature of test [10]: Human pregnane X receptor (PXR) small molecule agonists, qHTS cell viability counter screen (AID 1346977). Note: nearly all actives have a fitted effect of over 50% in size. The procedure, abridged: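 Tox21 qHTS format; PXR-Luc HepG2, 2,000/well, charcoal-stripped FBS 5%. Cpd exposure 24hr. Read: CellTiter-Fluor fluorescence, multiplexed with luciferase.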
A short description of test [11]: Caspase-3/7 induction in HepG2 cells by small molecules, qHTS assay (AID 1346978). Note: nearly all actives have a fitted effect of over 15% in size. The procedure, abridged: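 Caspase-3/7 induction was measured by Caspase-Glo 3/7 luminescence (30 min, room temperature) after a 17 hr compound exposure of wild-type HepG2 cells seeded at 2,000 per well and pre-incubated 5 hr.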
Test [12] can be described thus: Caspase-3/7 induction in CHO-K1 cells by small molecules, qHTS assay (AID 1346980). Note: nearly all actives have a fitted effect of over 15% in size. The procedure, abridged: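 Luminescent Caspase-Glo 3/7 read (30min, room temperature) quantified apoptosis induction. Cells were wild-type CHO-K1, treated with compound for 17hr at 37 C and 5% CO2.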
The target in test [13] is Cytochrome P450 2D6 (Homo sapiens) (UniProt P10635). Put plainly: Cytochrome P450 Family 2 Subfamily D Member 6 (CYP2D6) small molecule antagonists: luciferase reporter qHTS assay (AID 1671196). Note: nearly all actives have a fitted effect of over 50% in size. Note: potency is the fitted concentration of half-maximal effect. The procedure, abridged: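 Luminogenic proluciferin substrate, CYP2D6 enzyme; 10 min RT preincubation with compound, NADPH regeneration system added, 1 h RT. Stop/detection reagent, 20 min RT, luminescence read (RLU). Signal proportional to CYP activity.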
Cytochrome P450 2D6 (Homo sapiens), sequence (P10635 whole entry, looked up): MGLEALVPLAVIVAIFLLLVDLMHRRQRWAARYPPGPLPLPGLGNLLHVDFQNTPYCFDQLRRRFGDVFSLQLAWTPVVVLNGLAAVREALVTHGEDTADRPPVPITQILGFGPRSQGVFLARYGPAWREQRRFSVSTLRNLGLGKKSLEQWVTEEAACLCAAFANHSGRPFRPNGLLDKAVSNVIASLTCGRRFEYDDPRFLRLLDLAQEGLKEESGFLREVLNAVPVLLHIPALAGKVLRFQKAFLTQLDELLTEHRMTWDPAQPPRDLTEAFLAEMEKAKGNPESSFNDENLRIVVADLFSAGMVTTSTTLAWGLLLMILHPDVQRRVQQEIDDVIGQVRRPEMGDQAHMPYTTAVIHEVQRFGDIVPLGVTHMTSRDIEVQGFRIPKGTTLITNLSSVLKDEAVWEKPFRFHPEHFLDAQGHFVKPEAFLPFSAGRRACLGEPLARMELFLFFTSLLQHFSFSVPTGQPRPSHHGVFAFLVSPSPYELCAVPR

Test [14] is described as follows: Caspase-3/7 induction in HepG2 cells by small molecules, qHTS cell viability counter screen (AID 1346981). Note: series mostly up to about 92 µM; nearly all actives have a fitted effect of over 30% in size. The procedure, abridged: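 Fluorescence read-out of live-cell protease activity (CellTiter-Fluor) after 1 hr with reagent. This was measured in the same wells as the caspase-3/7 luminescence, on HepG2 cells exposed to DMSO-dissolved compounds for 16 hr at 37 C.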

The target in test [15] is Nuclear receptor subfamily 1 group I member 2 (Homo sapiens) (UniProt O75469). Put plainly: Human pregnane X receptor (PXR) small molecule agonists, qHTS assay (AID 1346982). Note: nearly all actives have a fitted effect of over 35% in size. Note: potency is the fitted concentration of half-maximal effect. The procedure, abridged: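 HepG2 PXR-Luc reporter line, 5% charcoal-stripped FBS; 5 hr pre-incubation, compound (DMSO) 24 hr at 37 C/5% CO2; ONE-Glo 30 min RT; luminescence read-out.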
Nuclear receptor subfamily 1 group I member 2 (Homo sapiens), sequence (O75469 whole entry, looked up): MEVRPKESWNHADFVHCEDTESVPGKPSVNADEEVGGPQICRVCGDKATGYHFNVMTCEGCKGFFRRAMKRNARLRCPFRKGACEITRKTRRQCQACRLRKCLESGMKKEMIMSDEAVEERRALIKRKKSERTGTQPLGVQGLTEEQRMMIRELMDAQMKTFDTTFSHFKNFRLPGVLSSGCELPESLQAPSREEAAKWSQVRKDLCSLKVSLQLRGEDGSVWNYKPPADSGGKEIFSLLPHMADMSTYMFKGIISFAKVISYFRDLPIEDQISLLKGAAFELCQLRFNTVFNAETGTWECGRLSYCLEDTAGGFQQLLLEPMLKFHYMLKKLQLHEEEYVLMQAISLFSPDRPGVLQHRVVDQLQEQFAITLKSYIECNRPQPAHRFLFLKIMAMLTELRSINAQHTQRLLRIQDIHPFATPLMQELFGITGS
For test [16], the target named is Progesterone receptor (Homo sapiens) (UniProt P06401). Put plainly: qHTS assay to identify small molecule antagonists of the progesterone receptor (PR) signaling pathway (AID 1346795; active = well fitted inhibition curve with a large enough effect in the signal ratio in the repeat runs, not every such curve was filed as active; the % refers to the signal ratio). The procedure, abridged:
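In HEK293T cells bearing the PR-UAS-bla reporter, compound effects on promegestone-driven (1 nM) beta-lactamase expression are assessed after 16 hr using a fluorescent FRET substrate incubated 2 hr at room temperature.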

Test [17] in a line: Caspase-3/7 induction in CHO-K1 cells by small molecules, qHTS cell viability counter screen (AID 1346979). Note: nearly all actives have a fitted effect of over 35% in size. The procedure, abridged:
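CellTiter-Fluor viability check, qHTS format: wild-type CHO-K1, 16hr compound treatment, 1hr reagent incubation, fluorescence read.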

The target in test [18] is Nuclear receptor subfamily 1 group I member 2 (Homo sapiens) (UniProt O75469). Put plainly: CYP3A4 induction through human pregnane X receptor (PXR) by small molecules, qHTS assay (AID 1346984). Note: nearly all actives have a fitted effect of over 40% in size. The procedure, abridged: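 HepG2-derived DPX-2 line carrying PXR plus a CYP3A4-promoter luciferase reporter; cells plated 5 hr, compound-exposed 24 hr at 37C. CYP3A4 activity probed with 3uM (final) Luciferin-IPA for 3hr, then luciferase read after One-Glo.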

Test [19] shares this target. Put plainly: Human pregnane X receptor (PXR) activation by small molecules, qHTS assay (AID 1346985). Note: nearly all actives have a fitted effect of over 40% in size. The procedure, abridged:
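DPX-2 cells (HepG2 co-transfected with a PXR response element and a CYP3A4-promoter luciferase construct) were seeded at 2,000 per well, rested 5 hr at 37C, then exposed to DMSO-dissolved compounds for 24 hr. Activation was read as luciferase luminescence.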

Test [20] has as its target Nuclear receptor subfamily 1 group I member 2 (Rattus norvegicus) (UniProt Q9R1A7). Put plainly: Rat pregnane X receptor (rPXR) activation by small molecules, qHTS assay (AID 1346983). Note: nearly all actives have a fitted effect of over 20% in size. Particulars: rPXR luciferase reporter cells, One-Glo luminescence, 24 h; max activation: hits give high values. The procedure, abridged: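 Luminescent readout (One-Glo luciferase, 30 min room temperature) followed 24 hr compound treatment at 37 C of rPXR cells plated 2,000 per well and preincubated 5hr; qHTS format with compounds delivered in DMSO.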
% is set by controls: 0 for no effect and ±100 for the full control effect.

Progesterone receptor (Homo sapiens), sequence (P06401 whole entry, looked up): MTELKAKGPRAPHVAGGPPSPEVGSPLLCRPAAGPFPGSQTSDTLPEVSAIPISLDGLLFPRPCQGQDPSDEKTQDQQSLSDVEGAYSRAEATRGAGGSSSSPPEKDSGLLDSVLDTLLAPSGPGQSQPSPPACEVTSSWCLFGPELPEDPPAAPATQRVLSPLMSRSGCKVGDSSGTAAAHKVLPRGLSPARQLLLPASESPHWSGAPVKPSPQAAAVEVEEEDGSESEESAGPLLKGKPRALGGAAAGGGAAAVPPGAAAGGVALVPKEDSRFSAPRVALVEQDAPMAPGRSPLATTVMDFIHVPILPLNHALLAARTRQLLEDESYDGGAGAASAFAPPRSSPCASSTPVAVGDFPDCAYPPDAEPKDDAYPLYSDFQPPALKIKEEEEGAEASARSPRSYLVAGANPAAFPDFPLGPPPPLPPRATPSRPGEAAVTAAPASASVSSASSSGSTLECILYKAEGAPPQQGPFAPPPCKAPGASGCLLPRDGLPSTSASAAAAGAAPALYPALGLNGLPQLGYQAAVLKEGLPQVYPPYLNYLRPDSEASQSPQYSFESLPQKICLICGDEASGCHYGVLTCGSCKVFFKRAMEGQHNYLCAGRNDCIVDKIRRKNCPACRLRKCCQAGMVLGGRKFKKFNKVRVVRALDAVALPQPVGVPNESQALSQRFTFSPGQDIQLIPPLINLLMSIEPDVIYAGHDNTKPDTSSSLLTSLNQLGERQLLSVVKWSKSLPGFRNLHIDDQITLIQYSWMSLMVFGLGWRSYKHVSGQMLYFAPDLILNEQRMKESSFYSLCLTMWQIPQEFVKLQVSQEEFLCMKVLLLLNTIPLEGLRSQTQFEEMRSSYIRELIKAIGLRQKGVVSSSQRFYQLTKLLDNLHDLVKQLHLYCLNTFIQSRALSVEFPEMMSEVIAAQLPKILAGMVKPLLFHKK
Thyrotropin-releasing hormone receptor (Homo sapiens), sequence (P34981 whole entry, looked up): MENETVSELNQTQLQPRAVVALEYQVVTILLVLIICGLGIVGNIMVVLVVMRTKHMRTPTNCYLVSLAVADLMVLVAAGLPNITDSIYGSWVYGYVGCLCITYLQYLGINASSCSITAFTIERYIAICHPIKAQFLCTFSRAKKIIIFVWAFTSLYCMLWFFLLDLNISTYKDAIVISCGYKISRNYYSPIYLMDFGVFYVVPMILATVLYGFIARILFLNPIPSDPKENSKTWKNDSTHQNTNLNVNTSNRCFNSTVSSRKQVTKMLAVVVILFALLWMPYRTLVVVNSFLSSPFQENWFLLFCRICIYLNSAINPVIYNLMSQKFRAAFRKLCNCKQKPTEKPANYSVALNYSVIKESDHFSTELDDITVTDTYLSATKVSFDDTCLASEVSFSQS
Nuclear receptor subfamily 1 group I member 2 (Rattus norvegicus), sequence (Q9R1A7 whole entry, looked up): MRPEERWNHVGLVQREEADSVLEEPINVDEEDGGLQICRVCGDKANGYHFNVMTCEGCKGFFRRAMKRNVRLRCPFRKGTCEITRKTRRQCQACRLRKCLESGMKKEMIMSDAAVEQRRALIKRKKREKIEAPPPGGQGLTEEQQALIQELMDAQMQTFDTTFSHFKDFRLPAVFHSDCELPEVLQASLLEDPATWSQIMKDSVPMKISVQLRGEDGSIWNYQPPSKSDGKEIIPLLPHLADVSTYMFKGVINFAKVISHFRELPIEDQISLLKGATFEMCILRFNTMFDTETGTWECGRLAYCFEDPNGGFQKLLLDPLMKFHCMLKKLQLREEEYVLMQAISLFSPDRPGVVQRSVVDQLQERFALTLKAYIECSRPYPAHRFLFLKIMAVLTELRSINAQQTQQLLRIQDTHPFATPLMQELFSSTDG

Take `CCC=CC#N`: the Potency entry in test [1], in test [2], in test [3], in test [4], in [5] and in test [6] was “inactive” in each case. The Potency result in test [7], in [9], in test [10], in [11], in test [12] and in [13] was “inactive” each time. Further, the compound was called inactive in [8].
For `C/C=C\C/C=C/CCCCCCCCOC(C)=O`, the Potency result in [1], in test [2], in test [5], in [6], in test [7] and in test [9] was “inactive” throughout. Moreover, the Potency result in test [10], in test [11], in test [12] and in test [14] was “inactive” each time. In addition, the result in test [8] was inactive. The Potency in [15] is 61.1 µM (active).
For `CCCCCC[C@@H](O)C/C=C\CCCCCCCC(=O)OCC(O)CO` (some centres not stated), the Potency entry in [1], in test [16], in test [4], in [5], in test [6] and in test [7] was “inactive” in each case. The Potency entry in test [9], in test [10], in test [11], in [17] and in test [12] was “inactive” in each case. In addition, the outcome in [8] was inactive. Further, the Potency in test [15] is 34.4 µM (active).
Regarding `C=C(C)[C@@H]1CCC2=CCC[C@@H](C)[C@]2(C)C1`, the Potency result in [1], in test [16], in test [5], in [6], in test [7] and in test [9] was “inactive” throughout. For the same compound, the Potency entry in [10], in [11], in test [17], in test [14] and in [13] was “inactive” each time. Also, the result in test [8] was inactive. Besides, the Potency in test [15] was 38.6 µM (active).
Regarding `CC(CC1c2ccccc2CCc2ccccc21)CN(C)C` (configuration not stated), the Potency result in test [1], in [2], in [4], in [5], in test [6] and in test [7] was “inactive” each time. Further, the Potency result in test [11] and in [12] was “inactive” throughout. In addition, the Potency in test [3] is 23.7 µM (active); in test [13], 0.977 µM (active).
`OC[C@H]1O[C@@H](n2cnc3c(=S)nc[nH]c32)[C@H](O)[C@@H]1O`: the Potency result in test [1], in test [2], in [7], in test [9], in test [11] and in test [12] was “inactive” throughout. Besides, the Potency result in test [14], in test [18] and in test [19] was “inactive” each time. For the same compound, in [8], the compound was called inactive. Further, the Potency in test [15] is 11.9 µM (active).
Consider `C/C=C(/C(=C/C)c1ccc(O)cc1)c1ccc(O)cc1`, for which the Potency entry in [1], in test [2], in [3], in test [5], in [6] and in test [7] was “inactive” in each case. Besides, the Potency entry in test [9], in test [10], in test [12], in test [15], in [18] and in test [19] was “inactive” in each case. Besides, the Potency entry in test [13] is “inactive”. In test [8], the result was inactive. Moreover, the max activation in test [20] is 0.107%.
Regarding `CC(=O)[C@H]1[C@H](C#N)C[C@H]2[C@@H]3CC=C4C[C@@H](O)CC[C@]4(C)[C@H]3CC[C@@]21C`, the Potency result in test [1], in [2], in [3], in [4], in [5] and in test [6] was “inactive” each time. Further, the Potency entry in test [9], in test [10], in test [11], in [17], in [12] and in test [14] was “inactive” each time. Besides, in [13], the Potency result was “inactive”. Besides, the result in test [8] was inactive.
Turning to `CN1C(=O)c2ccccc2C1=O`, the Potency result in test [1], in test [5], in test [6], in test [7], in test [9] and in [10] was “inactive” throughout. The Potency entry in test [11], in test [14] and in test [15] was “inactive” each time. For the same compound, the Potency in test [2] is 1.09 µM (active). Also, the outcome in test [8] was inactive.
